Bioassay records as filed in PubChem.
Shown are actives, neighbours in structure and some others; about 11% of the full set was active somewhere.
USP17 inh – blocks human USP17 ubiquitin-rhodamine cleavage. purified USP17, Ub-rhodamine cleavage fluorescence, 3 h. actives 6.5% (n = 47,000). A8MUK1. inhibition, % at 50 µM
Target sequence (A8MUK1 whole entry, looked up): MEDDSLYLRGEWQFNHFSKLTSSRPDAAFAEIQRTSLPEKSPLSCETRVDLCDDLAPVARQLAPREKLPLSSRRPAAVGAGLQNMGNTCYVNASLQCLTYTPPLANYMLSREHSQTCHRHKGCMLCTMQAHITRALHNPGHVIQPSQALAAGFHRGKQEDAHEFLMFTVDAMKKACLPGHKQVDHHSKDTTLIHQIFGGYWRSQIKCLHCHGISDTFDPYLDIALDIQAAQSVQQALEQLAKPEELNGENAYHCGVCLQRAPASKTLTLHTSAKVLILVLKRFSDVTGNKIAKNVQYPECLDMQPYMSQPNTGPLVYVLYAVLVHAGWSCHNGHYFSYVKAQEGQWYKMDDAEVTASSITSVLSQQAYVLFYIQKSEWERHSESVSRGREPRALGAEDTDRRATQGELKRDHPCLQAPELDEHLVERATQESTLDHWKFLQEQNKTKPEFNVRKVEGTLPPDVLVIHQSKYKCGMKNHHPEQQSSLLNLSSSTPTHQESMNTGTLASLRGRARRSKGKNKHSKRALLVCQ
OTUD3 inh – human OTUD3 deubiquitinase inhibition; Q5T2D3; purified OTUD3, Ub-rhodamine fluorescence, 2 h; inhibition, % at 25 µM; actives 0.7% (n = 47,000); AID 1645858
USP28 block – human USP28 deubiquitinase inhibition; Q96RU2; purified USP28, Ub-rhodamine cleavage fluorescence, 30 min; inhibition, % at 25 µM; actives 3% (n = 47,000); AID 1645857
USP30 inh – blocks human USP30 ubiquitin-rhodamine cleavage. Q70CQ3. actives 5.3% (n = 47,000). purified USP30, Ub-rhodamine cleavage fluorescence. inhibition, % at 25 µM
Starred values were filed as active, the others as inactive; i = inactive; . = no result shown. Rule as the data show it: active = inhibition above about 30%; inactive = the rest.

SMILES	USP17 inh	OTUD3 inh	USP28 block	USP30 inh
O=C1CC(c2cc3c(cc2Br)OCO3)c2cc3c(cc2N1)OCCO3 (stereo not drawn)	66.9*	-0.1	10.6	17.9
Cn1ccnc1CN1CCC([C@@H]2OC(C)(C)C3CC2[C@](C)(O)[C@@H](O)C3)CC1 (stereo partly drawn)	.	14.6	16.2	32.4*
COc1cccc2[nH]c(C(=O)Nc3ccc4c(c3)OCCO4)cc12	-16.8	-24.3	-13.0	-94.4
COc1ccc(-c2[nH]c3ncccc3c2CN(C)C(C)c2ccc(OC)cc2)cc1 (stereo not drawn)	-11.1	-6.4	-6.9	-7.4
COc1ccc(CNC(=O)c2ccc(S(=O)(=O)Nc3ccccc3F)cc2)cc1	24.6	8.1	10.9	31.0*
CC(=O)c1ccc(-c2ccc(C(=O)NC3CC(C)(C)NC(C)(C)C3)o2)cc1	-12.7	-2.4	-1.0	-1.8
NC(=O)N1CCCCCC1C1CCN(c2ncnc3ccsc23)CC1 (stereo not drawn)	23.6	15.4	15.3	32.0*
COc1cccc(CNC(=O)CN2C(=O)[C@@H]3CCCN3c3ncccc32)c1	11.3	0.1	-0.3	-14.3
COc1cccc(CC2(Cc3cccc(OC)c3)C(=O)N(Cc3ccccn3)C(=O)c3ccccc32)c1	21.3	25.6	7.9	35.9*
O=C(Nc1ccc2c(c1)OCO2)c1cc(-c2cccnc2)n(-c2ccccc2)n1	30.1*	9.4	78.7*	24.0
Cc1nnc(-c2nnc(NCc3ccc(Cl)cc3)c3ccccc23)o1	52.0*	3.3	13.4	36.6*
CCC1(C)Cc2c(sc3nc(SCC(=O)NCc4ccco4)nc(N)c23)CO1 (stereo not drawn)	-9.7	-8.0	-12.7	-15.1
c1ccc(CCNc2nn3c(-c4cccnc4)cnc3s2)nc1	4.7	11.6	12.7	22.7
Cc1c(OCC(=O)NCC(=O)N2CCC3(O)CCCCC3C2)ccc2c3c(c(=O)oc12)CCCC3 (stereo not drawn)	4.7	41.0*	-6.1	7.5
c1coc(-c2cc3nc(NCCCn4ccnc4)ccn3n2)c1	45.8*	-23.4	22.8	-92.2
CCc1cc(=O)oc2c(C)c(OCC(=O)N3CCC4(O)CCCCC4C3)ccc12 (stereo not drawn)	3.9	0.1	-1.2	-1.0
CCCCCCCC1OC(=O)Cc2cc(O)c(O)c(O)c21 (stereo not drawn)	95.6*	91.6*	94.0*	62.9*
O=C(COc1ccc(Cl)cc1Cl)NCCCc1ccccc1	4.6	24.0	15.6	32.4*
Cc1ccc(NC(=O)c2cn(CC(O)c3ccc4c(c3)OCO4)nn2)cc1 (stereo not drawn)	45.7*	8.7	18.6	47.2*
O=C(Cn1c(=O)c2ccccc2n(CC(=O)Nc2cccc(F)c2)c1=O)NCCc1ccccc1	28.7	25.2	19.8	37.6*
Cc1c(CCC(=O)N2CC[C@@]3(O)CCCC[C@H]3C2)c(=O)oc2cc(OCc3ccc(F)cc3F)ccc12	.	11.9	15.2	34.8*
CCCOc1ccc(-c2ccc(-c3nc(CCC)no3)cc2)cc1	12.7	9.5	2.7	17.4
COc1cc(NC(=O)Nc2ccc3nc4n(c(=O)c3c2)CCCC4)cc(OC)c1	-8.8	-7.1	6.4	-23.2
Cc1cccc(NC(=O)CC2C(=O)Nc3nc(-c4ccccc4)nn32)c1 (stereo not drawn)	15.6	13.3	13.9	31.1*
Cc1cc(-c2ccc(S(=O)(=O)Nc3ccc4c(c3)OCCO4)s2)on1	-0.2	2.6	9.3	4.9
SMILES	USP17 inh	OTUD3 inh	USP28 block	USP30 inh
O=C(Cn1cnc2ccccc21)Nc1ccc2c(c1)CCC2	32.4*	6.6	26.6	52.6*
O=C1CC(c2ccco2)Cc2nc(NCc3ccco3)ncc21 (stereo not drawn)	33.9*	-18.0	-16.1	-112.8
COCc1nn(C)c2c1CN(C(=O)c1ccc3ccccc3n1)CC2	-4.1	-2.7	-4.1	-9.2
COc1ccc(C(=O)Nc2cc3c4c(c2)C(C)C(=O)N4CCC3)cc1 (stereo not drawn)	7.5	4.0	51.7*	-0.1
O=c1[nH]c(N2CCCC2)nc2c1CCN(Cc1ccc(F)c(F)c1)C2	10.4	10.4	8.4	18.2
N#Cc1ccc(Cl)cc1NC(=O)COC(=O)c1n[nH]c2ccccc12	-12.5	-6.0	-10.3	-73.5
CC(C(=O)NC1CCCC1)N(C(=O)Cn1nnc(-c2ccc(F)cc2)n1)c1ccccc1C(F)(F)F (stereo not drawn)	6.5	17.1	18.0	23.8
O=C(Nc1cc(F)ccc1F)c1cc(-c2cccnc2)n[nH]1	56.7*	3.6	.	.
O=S1(=O)CCC(S(=O)(=O)Nc2cccc(C(F)(F)F)c2)C1 (stereo not drawn)	-37.7	-4.0	-7.8	-96.1
COc1ccccc1C(=O)N1CC(=O)N(Cc2ccccc2)CC(O)C1 (stereo not drawn)	-7.8	0.0	-10.7	-0.9
Brc1ccccc1Cc1nc(-c2ccn3cnnc3c2)no1	-5.1	-31.1	1.8	-158.3
CN1CCN(c2c(S(=O)(=O)c3ccccc3)cnc3ccc(F)cc23)CC1	4.2	2.8	1.8	4.7
N#Cc1ccccc1NC(=O)c1cc2c(s1)-c1ccccc1S(=O)(=O)C2	72.3*	55.8*	87.6*	82.9*
Cc1ccc(NC(=O)Cn2cc(-c3nc(C4CC4)no3)ccc2=O)cc1	15.1	26.3	14.5	36.2*
Nc1nc(OCc2ccccc2)c2[nH]c(/C=C/c3cccs3)nc2n1	17.4	25.1	67.5*	84.2*
C[C@]12C(=O)N(c3ccccc3C(=O)NC3CCCCC3)C(=O)N1CCc1c2[nH]c2ccccc12	45.2*	7.5	6.0	32.1*
Cc1ccc(Sc2ncccc2C(=O)Nc2ccnn2C2CCCC2)cc1	-26.1	-14.1	-9.5	-18.0
COC(=O)C1CCN(Cc2cc(=O)oc3cc(OC)ccc23)CC1	0.5	-0.3	-1.1	-0.1
CCc1ccc(N2CC(C(=O)OCc3cc(=O)oc4c(C)c(C)ccc34)CC2=O)cc1 (stereo not drawn)	30.9*	15.7	4.2	45.0*
CN(Cc1cc2ccccc2[nH]c1=O)C(=O)c1ccc(Cl)cc1	-1.8	16.5	5.5	3.2
O=C(Nc1nnc2n1CCCS2)c1ccc(Cl)cc1	-30.1	-4.9	15.8	2.5
COc1ccccc1C(=O)N1CCN(c2nc(-c3ccc(Cl)cc3)no2)CC1	3.1	2.6	3.2	5.3
Cc1ccc(C)c(N(C)C(=O)c2nn(C)c3c2CSc2ccccc2-3)c1	.	15.1	27.0	39.2*
CCOc1ccccc1NC(=O)c1ccc(-n2nnnc2SC)cc1	25.9	-5.5	-5.9	-27.8
Cc1cc(N2CCN(c3ncccn3)CC2)nc2ccc(NC(=O)C3CC3)cc12	24.4	-1.3	29.7	6.8
SMILES	USP17 inh	OTUD3 inh	USP28 block	USP30 inh
O=C(COc1ccc2c(c1)OCO2)Nc1ccc2c(c1)OCCO2	-21.1	-2.1	35.9*	-22.1
O=C(COc1cccc(N2CCCC2=O)c1)NCc1ccc2c(c1)OCO2	4.2	1.6	6.6	3.7
COc1ccc(Cl)cc1NC(=O)CSc1ncnc2nc[nH]c12	26.0	-1.3	43.4*	33.1*
Cc1ccc(C(C(=O)NCc2ccc3c(c2)OCO3)N(C(=O)c2ccc3c(c2)OCCO3)C2CCCC2)cc1 (stereo not drawn)	49.2*	-34.3	-1.4	-108.3
CCN1CC[C@@]2(C(=O)N3CCCC3)CCN(S(=O)(=O)c3ccccc3)CC[C@@H]12	-15.9	5.3	4.1	17.9
Cc1cccc(NC(=O)CSc2nc3c(cc2C#N)C(=O)CCC3)c1	7.0	3.9	1.8	-13.3
